This passage reports growth results from PubChem BioAssay (NCI).

Compounds without any hit were thinned out: in the full panel of roughly 83,000, 20% have a hit.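 A percent growth of 40 corresponds to 60% growth inhibition; 0 means no net growth; -100 means all cells died. Active threshold: below 10.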 Unmarked numbers belong to inactive results. The source made the active and inactive calls.

For the first assay, the system named is NCI-H23 lung. The assay is described as follows: NCI-60 one-dose screen, 48 h (100 = growth as untreated, 0 = no growth, -100 = all killed). The conditions noted are these: 10 µM unless noted.
Regarding `C=CCSc1nc2ccccc2cc1/C=N/O`, the growth was 81.9%. Take `O=C(CCCCCCN1CC(=O)N2[C@@H](c3ccccc3Cl)c3[nH]c4ccccc4c3C[C@H]2C1=O)NO`: the growth is 76.8%. For `CCCCCCCOc1c(OC)cc(C2CC(=O)Nc3c2c(C)nn3-c2nc3ccccc3[nH]2)cc1OC` (configuration not stated), the growth is -2.79% (active). Turning to `COC(=O)c1c2c(c[n+]([O-])c1C)C(=O)C=CC2=O`, the growth is 60.4%. On the same count and under the same terms, the figure for `COc1cccc(-c2nn(-c3ccccc3)cc2-c2ccnc(NCCCNC(=O)Nc3ccc(Cl)c(Cl)c3)c2)c1` is 15.1%; for `Cc1ccc(NS(=O)(=O)c2ccc3c(c2)C2OCCC2C(c2ccc(C(=O)C(C)C)cc2)N3)cc1C` (configuration not stated) it is 38.7%; for `Cc1cc(NCc2cc(Nc3ccnc4cc(Cl)ccc34)ccc2F)nc(N2CCSCC2)n1` it is 26.9%. Still for that read-out and setting: the figure for `O=C(/C=C/c1ccc(Cl)nc1)c1ccc(Cl)cc1Cl` is 105%; for `CCN(CC)CCCC(C)Nc1c2ccc(Cl)cc2nc2ccc(O)cc12` (configuration not stated) it is 46.2%. The same measure, in the same setting: the figure for `CCCCCCCC/C=C\CCCCCCCCOc1ccccc1CC(=O)NCC[N+](C)(C)C` is 65.5%; for `Cc1cc(NCc2cc(Nc3ccnc4cc(Cl)ccc34)ccc2F)nc(N2CCCC2)n1` it is 32.9%.

As for `COc1ccc(C(=O)COc2ccc(/C=C3\Oc4ccccc4C3=O)cc2)cc1`, the growth is 92.9%. Still for that read-out and setting: the figure for `Cn1c2c(c3ccc(Cl)c(Cl)c31)C(C#N)C1(CCNCC1)NC2=O` (configuration not stated) is 72.6%.

In the case of `N#Cc1c(-c2ccccn2)[nH]c(=S)[nH]c1=O`, the growth was 106%. Same read-out and setting: the figure for `Oc1c(CN2CCCC2)cc(COCc2ccc(Br)cc2)c2cccnc12` is 20.7%; for `COc1ccc(N2CCN(c3nc(-c4cc(OC)c(OC)c(OC)c4)nc4ccccc34)CC2)cc1` it is 81.1%; for `Nc1n[nH]c(-c2cc(Cl)ccc2O)c1-c1ccccc1` it is 71.4%. On the same count and under the same terms, the figure for `Cc1ccc(-c2cc(-c3ccccc3C)[nH]c(=O)c2C#N)s1` is 92.4%. On to `O=C(COc1ccc(/C=C2\Oc3ccccc3C2=O)cc1)c1ccc(Cl)cc1`, for which the growth was 107%. The same measure, in the same setting: the figure for `O=C1CCC2=C3C4CCCCC4C(=O)C4CCCC(OC2C1)C34` (configuration not stated) is -12.9% (active).

`O=C(Nc1ccccc1Cl)Oc1ccc(-c2ccccc2)cc1`: the growth was 93.5%. The same measure, in the same setting: the figure for `N#C/C(=C\c1ccc(-c2ccccc2F)o1)c1nc(-c2ccco2)cs1` is 85.5%; for `O=[N+]([O-])c1ccc(Sc2cccc[n+]2[O-])c2nonc12` it is 73.2%; for `COc1cccc(C(=O)NCCNc2cc(-c3cn(-c4ccccc4)nc3-c3cccc(OC)c3)ccn2)c1` it is 59.7%.

For a further assay, the system named is NCI-H226 lung. The description is as above. As to conditions: 10 µM unless noted.
Regarding `COc1cc(-c2nn(-c3ccccc3)cc2-c2ccnc(NCCNS(=O)(=O)c3ccc(Cl)cc3)n2)ccc1Cl`, the growth was 30.8%. The same measure, in the same setting: the figure for `COc1cccc(-c2nc3sccn3c2-c2ccnc(NCCNS(=O)(=O)c3cccc(Cl)c3)c2)c1` is 40.7%; for `O=C1N=c2cc3c(cc2=C/C1=C/c1sc(=S)n(CCc2ccc(O)cc2)c1O)OCCO3` it is 93.5%. In the case of `COc1ccc(OC)c2c1[nH]c(=O)c1c3ncccc3cn21`, the growth is 32.2%. Same read-out and setting: the figure for `O=S(=O)(Nc1cccc(Cl)c1)c1ccc(-c2cnc(C3CC3)o2)cc1` is 40.9%; for `COc1ccc(NC(=O)CSc2nc(C)c(C(C)=O)n2-c2ccc(Cl)cc2)cc1` it is 86.6%. For `Cc1cc(/C=C\c2ccc3ccccc3[n+]2C)c(O)c2ncccc12`, the growth is -35.5% (active). As to `CN(C)c1ccc(-c2ccc3[nH]c(=O)nc(-c4ccccc4)c3c2)cn1`, the growth is 66.6%. As for `O=C(c1ccccc1)N1N=C(c2ccccc2)CC1c1nnc2n(Cc3ccccc3)c(=O)c3c4c(sc3n12)CCCC4` (configuration not stated), the growth is 110%. For `N#Cc1c(N)nc2c(C#N)c(NC(=O)c3ccccc3)nn2c1-c1ccccc1`, the growth is 78%. The same measure, in the same setting: the figure for `COc1ccc(-c2nc3ccc4[nH]ncc4c3c3c2CCCC3)cc1B(O)O` is 61.2%; for `C(=N\Nc1ncc(-c2cc3cc4c(cc3o2)OCO4)s1)/c1ccco1` it is 58.4%; for `Cn1c(-c2c(N)n(Cc3cccnc3)c3nc(C#N)c(C#N)nc23)nc2ccccc21` it is 98.4%.

On to `C[n+]1cccc(CC(=O)NO)c1`, for which the growth is 89.3%. On the same count and under the same terms, the figure for `C=CCSc1nc2ccccc2cc1/C=N/O` is 77.8%; for `O=C(CCCCCCN1CC(=O)N2[C@@H](c3ccccc3Cl)c3[nH]c4ccccc4c3C[C@H]2C1=O)NO` it is 95.4%.

As to `CCCCCCCOc1c(OC)cc(C2CC(=O)Nc3c2c(C)nn3-c2nc3ccccc3[nH]2)cc1OC` (configuration not stated), the growth was -38.7% (active). Still for that read-out and setting: the figure for `COC(=O)c1c2c(c[n+]([O-])c1C)C(=O)C=CC2=O` is 98.1%; for `COc1cccc(-c2nn(-c3ccccc3)cc2-c2ccnc(NCCCNC(=O)Nc3ccc(Cl)c(Cl)c3)c2)c1` it is 47.9%. As for `Cc1ccc(NS(=O)(=O)c2ccc3c(c2)C2OCCC2C(c2ccc(C(=O)C(C)C)cc2)N3)cc1C` (configuration not stated), the growth is 45.3%. Still for that read-out and setting: the figure for `Cc1cc(NCc2cc(Nc3ccnc4cc(Cl)ccc34)ccc2F)nc(N2CCSCC2)n1` is 84.6%. For `O=C(/C=C/c1ccc(Cl)nc1)c1ccc(Cl)cc1Cl`, the growth was 103%. Consider `CCN(CC)CCCC(C)Nc1c2ccc(Cl)cc2nc2ccc(O)cc12` (configuration not stated), for which the growth is 39.4%. Still for that read-out and setting: the figure for `CCCCCCCC/C=C\CCCCCCCCOc1ccccc1CC(=O)NCC[N+](C)(C)C` is 52.3%; for `Cc1cc(NCc2cc(Nc3ccnc4cc(Cl)ccc34)ccc2F)nc(N2CCCC2)n1` it is 65.8%; for `COc1ccc(C(=O)COc2ccc(/C=C3\Oc4ccccc4C3=O)cc2)cc1` it is 88%. On the same count and under the same terms, the figure for `Cn1c2c(c3ccc(Cl)c(Cl)c31)C(C#N)C1(CCNCC1)NC2=O` (configuration not stated) is 44.1%; for `N#Cc1c(-c2ccccn2)[nH]c(=S)[nH]c1=O` it is 103%.

Regarding `Oc1c(CN2CCCC2)cc(COCc2ccc(Br)cc2)c2cccnc12`, the growth is -0.576% (active). Same read-out and setting: the figure for `COc1ccc(N2CCN(c3nc(-c4cc(OC)c(OC)c(OC)c4)nc4ccccc34)CC2)cc1` is 78.4%.

Turning to `Nc1n[nH]c(-c2cc(Cl)ccc2O)c1-c1ccccc1`, the growth is 70.5%. Take `Cc1ccc(-c2cc(-c3ccccc3C)[nH]c(=O)c2C#N)s1`: the growth was 93.1%. Still for that read-out and setting: the figure for `O=C(COc1ccc(/C=C2\Oc3ccccc3C2=O)cc1)c1ccc(Cl)cc1` is 92.4%.

As to `O=C1CCC2=C3C4CCCCC4C(=O)C4CCCC(OC2C1)C34` (configuration not stated), the growth was 92.6%. Same read-out and setting: the figure for `O=C(Nc1ccccc1Cl)Oc1ccc(-c2ccccc2)cc1` is 103%. Take `N#C/C(=C\c1ccc(-c2ccccc2F)o1)c1nc(-c2ccco2)cs1`: the growth was 80.9%. With `O=[N+]([O-])c1ccc(Sc2cccc[n+]2[O-])c2nonc12`, the growth is 102%.

For `COc1cccc(C(=O)NCCNc2cc(-c3cn(-c4ccccc4)nc3-c3cccc(OC)c3)ccn2)c1`, the growth is 77.3%.
